Bioassay records (PubChem BioAssay)
Compounds with a hit are over-represented: about 11% of the library has one in this group of screens.
15-hLO inh: qHTS Assay for Inhibitors of 15-hLO (15-human lipoxygenase); Polyunsaturated fatty acid lipoxygenase ALOX15 (Homo sapiens), P16050; purified 15hLO-1, xylenol orange hydroperoxide absorbance; Potency, µM (top dose mostly 57.1 µM), for inactives: at the highest dose activity change, negative = inhibition, hits mostly inhibitors; 74,000 compounds, 1.4% hits; note: nearly all actives have a fitted effect of over 55% in size
Target sequence (P16050 whole entry, looked up): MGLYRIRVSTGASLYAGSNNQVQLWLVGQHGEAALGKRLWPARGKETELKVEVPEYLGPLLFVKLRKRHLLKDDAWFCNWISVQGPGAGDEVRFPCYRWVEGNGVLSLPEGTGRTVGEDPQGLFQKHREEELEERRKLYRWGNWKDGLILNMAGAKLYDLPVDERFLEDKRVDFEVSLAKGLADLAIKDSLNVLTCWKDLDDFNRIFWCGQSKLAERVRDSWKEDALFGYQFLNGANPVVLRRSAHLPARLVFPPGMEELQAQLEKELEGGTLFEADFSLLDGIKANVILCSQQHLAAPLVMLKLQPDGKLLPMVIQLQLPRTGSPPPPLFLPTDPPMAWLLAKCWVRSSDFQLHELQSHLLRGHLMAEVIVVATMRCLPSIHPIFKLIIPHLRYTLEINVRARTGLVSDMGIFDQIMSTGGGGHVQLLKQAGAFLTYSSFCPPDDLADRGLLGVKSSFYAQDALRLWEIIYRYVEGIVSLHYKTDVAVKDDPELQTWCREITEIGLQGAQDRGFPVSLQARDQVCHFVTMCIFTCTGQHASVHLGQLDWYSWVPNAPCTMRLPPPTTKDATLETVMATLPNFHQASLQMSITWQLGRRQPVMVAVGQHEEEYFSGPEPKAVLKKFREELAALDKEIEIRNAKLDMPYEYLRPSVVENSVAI
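Quantitative HTS in 25 mM Hepes pH 7.5 containing 0.01% Triton X-100: human 15hLO-1 at 40 nM, arachidonic acid at 50 uM, 6 min turnover. Product quantified via ferrous oxidation/xylenol orange, 573:405 nm absorbance ratio.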
HADH2 inh: qHTS Assay for Inhibitors of HADH2 (Hydroxyacyl-Coenzyme A Dehydrogenase, Type II). 3-hydroxyacyl-CoA dehydrogenase type-2 (Homo sapiens), Q99714. recombinant HADH2, NADH fluorescence, beta-hydroxybutyryl-CoA. Potency, µM (doses to about 57.1 µM), without a hit: top-dose activity change, negative = inhibition, actives largely listed as inhibitors. 73,000 compounds, 3.4% hits. AID 886, 2007; note: nearly all actives have a fitted effect of over 60% in size
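NADH fluorescence (ex 360/em 450 nm) read every 30 s for 4 min; activity taken as last-minus-first time point difference. Enzyme 20 nM, NAD+ 1 mM, beta-hydroxybutyryl-CoA 90 uM, pH 9.0 Tris buffer.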
Bst PK mod: Pyruvate Kinase; purified pyruvate kinase, luminescence ATP production; ribose 5-phosphate activator present at AC10; Potency, µM; 51,000 compounds, 1.2% hits; in the data active = potency below about 11 µM; inconclusive = mostly about 12 µM to 25 µM;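 the screen sought inhibitors and activators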;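 note: scaled between full activation by ribose 5 phosphate and full inhibition by luteolin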
FLuc inh: qHTS Assay for Inhibitors of Firefly Luciferase; 72,000 compounds, 2.2% hits; purified firefly luciferase, luminescence, 8 min; AID 411, 2009; Potency, µM (highest dose often 57.1 µM), without a hit: top-dose activity change, negative = inhibition, most hits filed as inhibitors; note: nearly all actives have a fitted effect of over 40% in size
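qHTS concentration-response profiling: light output of P. pyralis luciferase with luciferin and 10 uM ATP, imidazole buffer pH 7.2. Read by luminescence after 8-min room-temperature incubation.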
ERK AVP block: qHTS Assay for Inhibitors of the ERK Signaling Pathway using a Homogeneous Screening Assay. HEK293-V1b, vasopressin-stimulated pERK AlphaScreen. Potency, µM (series often up to 57.5 µM), inactives show at the top dose activity, negative = inhibition, usual class: inhibitors. 72,000 compounds, 0.99% hits; note: nearly all actives have a fitted effect of over 55% in size
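HEK293 cells stably expressing V1b receptor, seeded overnight in 1% FBS, were treated with compounds for 30 min at 37C, then stimulated 5 min with 25 nM vasopressin; phospho-ERK read by AlphaScreen SureFire after lysis.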
HSD17B inhib: qHTS Assay for Inhibitors of HSD17B4, hydroxysteroid (17-beta) dehydrogenase 4 | Potency, µM (doses to about 57.1 µM), without a hit: at the top dose activity change, negative = inhibition, actives largely listed as inhibitors | 75,000 compounds, 7.6% hits | recombinant HSD17B10, NADH fluorescence kinetic | 3-hydroxyacyl-CoA dehydrogenase type-2 (Homo sapiens), Q99714;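 note: the protocol describes HADH2 (HSD17B10) and not the HSD17B4 of the title; nearly all actives have a fitted effect of over 70% in size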
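Activity followed as NADH fluorescence increase (ex 360, em 450 nm) every 30 seconds for 4 min, using final 90 uM beta-hydroxybutyryl CoA and 1 mM NAD+. Recombinant His-tagged enzyme, 20 nM, pH 9.0 Tris buffer, 15 min compound preincubation.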
Numbers without * were called inactive; i = inactive; ? = inconclusive; / = no result given; [ ] = another dose, or the depositor's remark. Unless noted, calls come from the whole dose curve; as a rule, active = well fitted curve in the direction sought with a large enough effect; inconclusive = small, poorly fitted or top-dose-only effect, or another doubt; inactive = no such curve, though single readings can be large; an effect the other way counts as inactive or inconclusive. Unless noted, % is set by controls: 0 for no effect and ±100 for the full control effect; potency is the fitted concentration of half-maximal effect.

SMILES	15-hLO inh	HADH2 inh	Bst PK mod	FLuc inh	ERK AVP block	HSD17B inhib
CCN1CCC[C@@H]1CNC(=O)c1c(O)c(Cl)cc(Cl)c1OC	11.2%	-13.1%	/	1.3%	-2.0%	-3.4%
COc1ccc2[nH]cc(CCNc3cc(-c4cccnc4)ncn3)c2c1	20µM*	?	/	-0.5%[2.29 µM]	-13.9%	-1.9%
O=C1Nc2ccc(S(=O)(=O)NCCC3=CCCCC3)c3cccc1c23	-10.8%	6.7%	>57	1.2%	-3.2%	25.1µM*
O=C1[C@H]2[C@H]3[C@H](O)[C@H](O)C/C(=N/OCc4ccccc4)[C@@H]3CC[C@@H]2C(=O)N1c1cccc(Oc2ccccc2)c1	-5.7%[11.4 µM]	6.4%[11.4 µM]	/	0.1%[11.4 µM]	5.4%[11.5 µM]	-3.3%[11.4 µM]
COc1cc(CNc2cccc(F)c2)cc(Br)c1O	?	12.6µM*	/	-1.2%	9.4%	-23.5%
COCCCNC(=O)c1c(N)n(-c2cccc(S(N)(=O)=O)c2)c2nc3ccccc3nc12	-15.0%	?	>57	1.0%	6.5%	25.1µM*
CN(C)CCCNC(=O)c1ccc(Cc2nc3ccccc3[nH]2)cc1	7.5%	-3.1%	/	/	/	6.5%
CCCCCN=c1ccn(Cc2ccccc2)c2ccccc12	-9.4%[25.6 µM]	7.3%	/	25.1µM*	?	-8.8%
COc1ccccc1-c1nc(C#N)c(N2CCC(Cc3ccccc3)CC2)o1	-1.3%	?	>57	3.7%	-12.1%	31.6µM*
CCNc1nc(C)c2cc(Br)c(=O)n(CC)c2n1	8.6%	190.5%	/	1.3%	?	3.16µM*
Cc1ccc(CNc2ncc(-c3ccc4c(c3)OCO4)n2C)cc1	-26.2%	?	>57	-4.5%	-1.6%	?
C=CC[C@@H]1C=C[C@@H](O/N=C2/[C@H]3O[C@@H]3[C@@H](O)[C@H]3[C@H]2CCn2c(=O)n(-c4ccccc4)c(=O)n23)[C@@H](CO)O1	5.1%[11.4 µM]	-9.3%[11.4 µM]	/	0.6%[11.4 µM]	5.8%[11.5 µM]	-2.8%[11.4 µM]
COCC(=O)Nc1c(C(=O)Nc2ccccc2OC)oc2ccccc12	7.4%	31.6µM*	>57	-4.0%	-7.0%	31.6µM*
N#Cc1cn(-c2ccccc2)nc1-c1cc2ccccc2oc1=O	-14.7%	25.1µM*	>57	1.2%	18.1%	15.8µM*
O=S(=O)(Nc1ccc2c(c1)OCO2)c1cccs1	7.3%	?	>57	-1.6%	-17.9%	-17.5%
COC(=O)/C=C/C1c2ccccc2C(OC)C1C (configuration not stated)	12.4%[11.4 µM]	0.3%[11.4 µM]	/	/	18.4%[11.5 µM]	6.7%[11.4 µM]
CCCn1c(=O)[nH]c(=O)c2c1nc(-c1ccccc1OC(F)F)n2CCOC	6.1%	?	>57	0.8%	14.1%	25.1µM*
N=C(N)SCCN1CCCCC1	-6.0%[11.4 µM]	-7.8%[11.4 µM]	/	2.2%[11.4 µM]	3.7%[11.5 µM]	7.3%[11.4 µM]
CCOCC(=O)Nc1c(C(=O)Nc2ccc(OC)cc2OC)oc2ccccc12	-1.7%	338.2%	>57	-3.7%	45.4%	2.51µM*
NC(=O)c1oc2ccccc2c1NC(=O)c1ccc(F)cc1	-3.4%	14.9%	/	-5.0%	/	?
Cc1sc2c(c1C)c(=O)n(-c1ccccc1)c1nnc(C)n21	3.16µM*	-5.4%	/	/	/	7.7%
Cc1occc1-c1nc(-c2ccccn2)no1	0.3%	1.5%	/	12.6µM*	-14.2%	4.7%
CCOC(=O)C1CCN(C(=O)c2ccc(Br)o2)CC1	10.2%	9.8%	>57	2.8%	-22.0%	-6.8%
CCSc1nnc(NC(=O)C2Cc3ccccc3CN2C(=O)c2ccco2)s1 (configuration not stated)	?	?	>57	0.3%	?	31.6µM*
CCSc1ccc2nnc(-c3ccc(F)cc3)n2n1	?	-26.1%	i	-1.5%	12.7%	31.6µM*
SMILES	15-hLO inh	HADH2 inh	Bst PK mod	FLuc inh	ERK AVP block	HSD17B inhib
Cc1nn(-c2nc3ccccc3s2)c(N)c1-c1ccccc1	-14.7%	-15.7%	1.64*	3.98µM*	34.0%	1.6%
N=c1c(C(=O)NCc2ccco2)cc2c(=O)n3ccccc3nc2n1Cc1ccccc1	?	9.1%	/	3.2%	?	20µM*
CC(C)(O)C(=O)O	-8.2%	-1.1%	/	/	13.5%	-3.0%
CC(C)=NOCc1ccc(-c2cn([C@@H]3COC[C@@H]3O)nn2)cc1	1.6%[11.4 µM]	?	/	0.7%[11.4 µM]	12.2%[11.5 µM]	-3.5%[11.4 µM]
COc1ccc2[nH]c3c(c2c1)CCn1c-3nc2ccccc2c1=O	-8.2%	1.3%	0.196*	0.631µM*	-2.1%	14.4%
COCC(=O)Nc1sc2c(c1C(=O)OC)CCC(C)C2 (configuration not stated)	25.1µM*	-0.3%	>57	-7.2%	?	31.6µM*
O=C(Nc1nnc(-c2ccccc2)o1)NC1CCCCC1	-13.9%	139.8%	>57	0.8%	-8.5%	12.6µM*
C=Cc1ccccc1C=C	2.3%	-5.3%	/	/	6.9%	2.8%
CN(C)c1ncc2ncc(=O)n(Cc3ccc(F)cc3)c2n1	-6.2%	-0.3%	/	0.5%[11.4 µM]	-20.1%	?
O=c1c(CCc2ccccc2)nc2cnc(Oc3ccccc3)nc2n1C1CC1	-16.5%	-5.1%	/	1.1%[11.4 µM]	27.7%	-2.9%
COc1ccccc1-c1ccc2ncnc(NC3CC3)c2c1	6.9%	-5.4%	/	-1.2%[2.29 µM]	-7.8%	-0.8%
COc1ccc2nc3oc(C(=O)N4CCCCC4)cc3cc2c1	-6.5%	?	?	12.6µM*	8.3%	25.1µM*
C#CCCCO/N=C1/[C@H]2O[C@@H]2[C@@H](O)[C@H]2[C@H]1CCn1c(=O)n(-c3ccccc3)c(=O)n12	11.9%[11.4 µM]	-5.4%[11.4 µM]	/	-0.1%[11.4 µM]	11.4%[11.5 µM]	7.3%[11.4 µM]
COc1nc(-c2ccccc2)ccc1-c1noc(-c2ccco2)n1	-12.9%	31.6µM*	>57	-24.0%	16.0%	?
COC(=O)c1cc(OC)c(OC)cc1NC(=O)CC1CCCCC1	-0.4%	138.2%	>57	0.3%	-14.5%	25.1µM*
CCOC(=O)c1cccc(NC(=O)C2CCCN2S(=O)(=O)c2cccc3cccnc23)c1 (configuration not stated)	-3.1%	3.1%	/	-0.2%	-10.7%	-6.2%
c1ccc(CSc2nnnn2-c2cccc3ccccc23)nc1	-1.8%	-5.8%	7.36*	2.6%	-17.0%	0.3%
CCN(CC)c1nc(N)c2c(N)n(-c3ccccc3C)c(=S)c(C#N)c2c1C#N	?	?	>57	-1.8%	-14.0%	?
COc1ccc(NC(=O)N2CC[C@@]3(CCCNC3)C2)cc1	-9.8%	4.5%	/	-1.3%[11.4 µM]	10.5%	-7.9%
